From PubChem BioAssay AID588591 (National Center for Advancing Translational Sciences (NCATS), 2011)
Screen size: about 390,000 compounds; about 4,700 (1.2%) were called active. Where a call stands in place of a potency, no number is given. Roughly 4% stayed inconclusive and do not appear here. The call rests on the fitted dose curve; in most records, active means well fitted inhibition curve with a large enough effect; inconclusive means small, poorly fitted or top-dose-only effect, or another doubt; inactive means no such curve, though single readings can be large or run the other way. This excerpt belongs to a sample that is enriched for actives.

biological target: DNA polymerase eta (Homo sapiens) (UniProt Q9Y253); test: qHTS for Inhibitors of Polymerase Eta; conditions: recombinant Pol eta, fluorescent DNA replication assay; series mostly up to 114 µM
Sequence (Q9Y253 whole entry, looked up): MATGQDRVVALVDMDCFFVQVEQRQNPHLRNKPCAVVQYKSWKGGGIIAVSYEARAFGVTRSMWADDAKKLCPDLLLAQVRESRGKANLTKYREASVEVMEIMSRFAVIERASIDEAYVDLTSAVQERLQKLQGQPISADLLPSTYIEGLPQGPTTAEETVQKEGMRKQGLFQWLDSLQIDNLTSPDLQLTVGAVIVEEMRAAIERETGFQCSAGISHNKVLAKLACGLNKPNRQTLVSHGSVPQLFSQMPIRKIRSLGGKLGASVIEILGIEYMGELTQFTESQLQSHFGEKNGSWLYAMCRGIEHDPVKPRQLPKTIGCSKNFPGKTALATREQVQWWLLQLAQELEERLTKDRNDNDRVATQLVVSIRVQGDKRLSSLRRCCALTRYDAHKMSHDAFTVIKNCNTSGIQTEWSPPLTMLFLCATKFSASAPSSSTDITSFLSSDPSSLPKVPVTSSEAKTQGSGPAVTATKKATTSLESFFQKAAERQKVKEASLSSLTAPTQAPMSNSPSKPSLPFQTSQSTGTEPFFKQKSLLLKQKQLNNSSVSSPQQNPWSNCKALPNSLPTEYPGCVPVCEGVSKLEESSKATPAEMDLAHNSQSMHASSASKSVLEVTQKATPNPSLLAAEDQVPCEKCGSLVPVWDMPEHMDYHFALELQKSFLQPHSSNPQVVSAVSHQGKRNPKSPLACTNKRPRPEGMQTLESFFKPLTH
Source text: The Y-family of DNA polymerases, such as Pol eta, are specifically involved in DNA repair. Pol eta copies undamaged DNA with a lower fidelity than other DNA-directed polymerases. However, it accurately replicates UV-damaged DNA; when thymine dimers are present, this polymerase inserts the complementary nucleotides in the newly synthesized DNA, thereby bypassing the lesion and suppressing the mutagenic effect of UV-induced DNA damage. […] Thus, while pol eta's (and most likely iota's) normal function is to protect humans against the deleterious consequences of DNA damage, under certain conditions they can have deleterious effects on human health. As a consequence, we propose to utilize a high throughput replication assay to identify small molecule inhibitors of pol eta. In a collaboration between the National Institute of Child Health & Human Development (NICHD) and NIH Chemical Genomics Center, a high-throughput, fluorescent screen was developed to screen the NIH Molecular Libraries Small Molecule Repository (MLSMR). This screen is used to identify inhibitors of pol eta. NIH Chemical Genomics Center [NCGC] NIH Molecular Libraries Probe Centers Network [MLPCN] MLPCN Grant: MH090825 Assay Submitter (PI): Roger Woodgate, NICHD)
Three microliters of reagents (buffer in column 3 and 4 as negative control and 10 nM Pol eta in columns 1, 2, and 5-48) were dispensed into a 1,536-well black solid-bottomed plate. Compounds (23 nL) were transferred via Kalypsys pin tool equipped with 1536-pin array. The plates were then incubated for 15 min at room temperature, and 1 µL substrate (50 nM final concentration) was added to start the reaction and kinetically read twice at 0 min and 10 min on the Viewlux reader
Potency means the concentration at half of the fitted maximal effect.

Row | Compound | Potency
1 | O=C1NC(=O)C(C/C=C/c2ccccc2)C(=O)N1 | inactive
2 | Fc1cccc(F)c1CN1CCN(Cc2c(F)cccc2F)CC1 | inactive
3 | C=CC12CN(C)[C@@H]3C4CO[C@H](C[C@H]41)[C@]1(C(=O)Nc4ccccc41)[C@@H]32 (stereo not given in full) | inactive
4 | Cc1cc(C(=O)OCC(=O)Nc2c(F)cccc2F)c(C)n1C1CC1 | inactive
5 | Cc1cc(/C=C2/C(=O)NC(=O)N(Cc3ccco3)C2=O)c(C)n1-c1ccc(C(=O)O)cc1 | 17.8 µM (active)
6 | C=CCN(CC=C)C(=O)Nc1ccc(OCC)cc1 | inactive
7 | O=C(Nc1ccc(Cl)cc1C(=O)c1ccccc1)c1cc(Cl)cc(Cl)c1 | inactive
8 | Cc1ccc(CN2CCCC(C(=O)c3ccc4c(c3)OCO4)C2)cc1C (stereo not given) | inactive
9 | COC(=O)N(c1ccc(OC)cc1)P1(=S)OCCC(C)O1 (stereo not given) | inactive
10 | Cn1c(O)c(C=Nc2ccc3c(c2)CCC3)c(=O)n(C)c1=O | inactive
11 | COc1cccc(OC)c1C(=O)NC(=S)N1C[C@H]2C[C@H](C1)c1cccc(=O)n1C2 | inactive
12 | CC1CCCN1CCC(C(N)=O)(c1ccccc1)c1ccccc1 (stereo not given) | inactive
13 | CCN1CCN(c2nc3c(c(=O)[nH]2)CCC3)CC1 | inactive
14 | Cc1c(Oc2cc(NN3CCCCC3)c([N+](=O)[O-])cc2[N+](=O)[O-])cccc1[N+](=O)[O-] | inactive
15 | Cc1ccnc(-n2c(C)cc(/C=C3\C(=O)NC(=S)N(C)C3=O)c2C)c1 | inactive
16 | CCc1ccc(OCC(=O)N2CCN(CC(=O)Nc3ccccc3Cl)CC2)cc1 | inactive
17 | CCC1(CC(C)c2ccccc2)C(=O)NC(=O)NC1=O (stereo not given) | inactive
18 | CC(C)c1ccc(OCC(=O)N2CCN(C)CC2)c(Br)c1 | inactive
19 | CCN(N=Nc1nonc1OC)c1nonc1OC | inactive
20 | O=C1NC(=O)N(c2ccccc2)C(=O)/C1=C/c1ccc([N+](=O)[O-])s1 | 10 µM (active)
21 | O=C1NC(=O)N(Cc2ccco2)C(=O)/C1=C\c1ccc(-c2ccc(F)cc2)o1 | 25.1 µM (active)
22 | C[C@@H]1CC[C@@]2(OC1)O[C@H]1C[C@H]3[C@@H]4CC=C5C[C@@H](O)[C@H](O)C[C@]5(C)C4CC[C@]3(C)[C@H]1[C@@H]2C (stereo not given in full) | 89.1 µM (active)
23 | Cc1ccc(-n2c(C)cc(/C=C3\C(=O)NC(=O)N(C)C3=O)c2C)cc1C | 11.2 µM (active)
24 | COc1ccc(C2C=C(C)Oc3c2c(=O)oc2ccccc32)cc1OC (stereo not given) | inactive
25 | CC(=O)NBr | inactive

Row | Compound | Potency
26 | Cn1c(O)c(C=NCCN2CCNCC2)c(=O)n(C)c1=O | inactive
27 | CC(=NC1CCN(Cc2ccccc2)CC1)c1c(O)n(C)c(=O)n(C)c1=O | inactive
28 | CCOC(=O)C(O)(c1ccc(N)c(OC)c1)C(F)(F)F (stereo not given) | inactive
29 | CCOC(=O)C1SC2(C(F)(F)C(F)F)CC1(O)c1c(c(OC)c3occc3c1OC)O2 (stereo not given) | inactive
30 | CN1C2C=C(N(C(=O)c3ccc(Cl)cc3)c3ccccc3)CC1CC2 (stereo not given) | inactive
31 | CC(=O)N1CN2CN(C(C)=O)CC(C(=O)c3ccc(Br)cc3)(C2)C1 | inactive
32 | COC(=O)C1=C(c2cc3ccccc3s2)C[C@@H]2CC[C@H]1N2C(=O)NC(C)C | inactive
33 | COC(=O)C1=C(c2c(C)noc2C)C[C@@H]2CC[C@H]1N2C(=O)NCc1ccc2c(c1)OCO2 | inactive
34 | CN(C)S(=O)(=O)c1cc(C(=O)N2CCC(C(=O)O)(c3ccccc3)CC2)ccc1Cl | inactive
35 | COc1ccc(-n2c(O)c(C(C)=Nc3ccc4c(c3)CCC4)c(=O)[nH]c2=O)cc1 | inactive
36 | Cc1cccc(N2C(=O)NC(=O)/C(=C\c3cnn(-c4ccccc4)c3)C2=O)c1 | 20 µM (active)
37 | CN1CCN(/N=C/c2c[nH]c3ccccc23)CC1 | inactive
38 | c1ccc2c(c1)[I+]c1ccccc1-2 | inactive
39 | CN(C)c1ccc(/C=C2\CC3C4CC=C5CC(O)CCC5(C)C4CCC3(C)C2=O)cc1 (stereo not given) | inactive
40 | CCN1C(=O)NC(=O)C2(CCCC2)C1=O | inactive
41 | CCCCN1C2CCC1CC(OC(c1ccc(F)cc1)c1ccc(F)cc1)C2 (stereo not given) | inactive
42 | C[C@H]1CN([C@@H](C)CO)C(=O)CCCn2nncc2CO[C@H]1CN(C)C(=O)Oc1ccccc1 | inactive
43 | COc1cccc(CN2CCCC(C(=O)c3ccccc3SC)C2)c1O (stereo not given) | inactive
44 | CC(=O)c1c(O)n(C2CCCCCC2)c(=O)[nH]c1=O | inactive
45 | CCOC(=O)c1ncn2c1[C@@H]1CCCN1C(=O)c1cc(OC)ccc1-2 | inactive
46 | O=C1NC(=O)N(CCc2ccc(F)cc2)C(=O)/C1=C/C=C/c1ccccc1 | 50.1 µM (active)
47 | Cc1ccc(P(=S)(c2ccc(C)o2)N2CCOCC2)o1 | inactive
48 | CN(c1ccccc1)c1ccc([N+](=O)[O-])c2nonc12 | inactive
49 | COc1ccc(N2C(=O)/C(=C/c3ccco3)C(=O)NC2=S)cc1 | 1.12 µM (active)
50 | COc1ccc(C(=O)CC2C(=O)N(C)C(=O)N(C)C2=O)cc1 | inactive

Row | Compound | Potency
51 | Cc1cccc(NC(=O)OC2CN3CCC2CC3)c1 (stereo not given) | inactive
52 | CCOC(=O)C1=C(C)OC(N)=C(C(=O)OC)C12C(=O)Nc1ccc(Br)cc12 (stereo not given) | inactive
53 | CC1=C(C(=O)Nc2ccccc2)S(=O)(=O)CCO1 | inactive
54 | Cc1cccc(OP(=O)(Oc2cccc(C)c2)OC(c2ccccc2)C(F)(F)F)c1 (stereo not given) | inactive
55 | O=C1NC(=O)N(c2ccc(F)cc2)C(=O)/C1=C/c1ccc2c(c1)CCCN2Cc1ccccc1 | 20 µM (active)
56 | CN(C)/C=C(\C=[N+](C)C)c1[nH]ncc1[N+](=O)[O-] | inactive
57 | CN1CCc2nc(SC(C(=O)O)c3ccccc3)c(C#N)c(-c3cccs3)c2C1 (stereo not given) | 31.6 µM (active)
58 | c1cc2c(cc1C1OCC3C(c4ccc5c(c4)OCO5)OCC13)OCO2 (stereo not given) | inactive
59 | Cc1c(C(=O)O)cccc1-n1c(C)cc(/C=C2\C(=O)NC(=O)N(c3ccc4c(c3)OCO4)C2=O)c1C | 5.01 µM (active)
60 | C[C@@H]1C[C@@H]2O[C@H]2/C=C\C=C\C(=O)Cc2c(Cl)c(O)cc(O)c2C(=O)O1 | 10 µM (active)
61 | O=C(O)C1C2CCC(O2)C1C(=O)O (stereo not given) | inactive
62 | COC(=O)C1=C(c2ccc(OCc3ccccc3)cc2)C[C@@H]2CC[C@H]1N2C(=O)NCc1ccc(Cl)cc1 | inactive
63 | Nc1ccc([N+](=O)[O-])cc1 | inactive
64 | Cn1cc(C(=O)OCC(=O)N2CCCC2)c2ccccc21 | inactive
65 | COC(=O)C(O)(c1ccc(NC(=O)c2ccco2)c(OC)c1)C(F)(F)F (stereo not given) | inactive
66 | CC1=C(C(=O)Nc2ccccc2)SCCO1 | inactive
67 | CC[N+](CC)(CC)CCCCCCCCCC[N+](CC)(CC)CC | inactive
68 | CCN(CC)C(=O)c1ccc(NC(=O)c2sccc2-c2ccccc2)cc1 | inactive
69 | O=C(CCCn1c(=O)[nH]c2cc(Cl)ccc2c1=O)N1CCC2(CC1)OCCO2 | inactive
70 | COc1cccc(N2C(=O)NC(=O)/C(=C\c3ccc([N+](=O)[O-])s3)C2=O)c1 | 17.8 µM (active)
71 | c1ccc2sc(N3CCNCC3)nc2c1 | inactive
72 | CCOc1ccc(-c2cc(C)n3nc(C(=O)Nc4ccc(C)c(C)c4)cc3n2)cc1 | 70.8 µM (active)
73 | Cc1cc2ccccn2c1C(C[N+](=O)[O-])c1c(F)cccc1Cl (stereo not given) | inactive
74 | O=C1NC(=O)N(Cc2ccco2)C(=O)/C1=C\c1cccn1CCOc1ccccc1 | 79.4 µM (active)
75 | Cc1ccc(-n2c(/C=C/c3cccc(C(F)(F)F)c3)nc3ccccc3c2=O)cc1 | inactive
